Ten compounds from PubChem BioAssay (NCI) can be followed below.

Structures are written as SMILES. Compounds without any hit were thinned out: in the full panel of roughly 83,000, 20% have a hit.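 How to read the values: 0–100, growth inhibition (40 = 60% inhibited); 0, no net growth; -100 to 0, cell death (-40 = 40% of starting cells died; -100 = all dead).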 Values without a mark were called inactive. Active and inactive are the calls of the source. Rule for the calls: active = growth percent below 10; inactive = the rest.

What all share (assay): NCI-60 one-dose screen, 48 h (100 = growth as untreated, 0 = no growth, -100 = all killed)
What all share (settings): 10 µM unless noted

Assay [1] has as its system SR leukemia.
The subject of assay [2] is RPMI-8226 leukemia.
Assay [3] deals with OVCAR-8 ovarian.
In assay [4] the test system is OVCAR-5 ovarian.
Assay [5] has as its system OVCAR-4 ovarian.
Assay [6] relates to SK-OV-3 ovarian.
In assay [7] the test system is IGROV1 ovarian.
In assay [8] the test system is OVCAR-3 ovarian.
Assay [9] concerns HS 578T breast.
Assay [10] deals with NCI/ADR-RES ovarian.
The subject of assay [11] is T-47D breast.
Assay [12] has as its system BT-549 breast.
In assay [13] the test system is MDA-MB-435 melanoma.
The subject of assay [14] is SW-620 colon.
The subject of assay [15] is MCF7 breast.
Assay [16] relates to HCT-116 colon.
The test system of assay [17] is HCC-2998 colon.
The test system of assay [18] is KM12 colon.

`O=C(/C=C(/C=C/c1csc2ccccc12)OB(F)F)/C=C/c1csc2ccccc12`: the growth was 3.63% (active) in assay [1]; -12% (active) in [2]; -9.55% (active) in assay [3]; 60.6% in assay [4]; -0.888% (active) in assay [5]; 100% in [6]. The growth was 11.3% in assay [7]; -14.2% (active) in assay [8]; 3.47% (active) in assay [9]; 18.3% in assay [10]; 38.4% in assay [11]; 4.74% (active) in [12]. The growth in [13] is -18.6% (active); in assay [14], 5.19% (active); in [15], 39.9%; in assay [16], -57.7% (active); in assay [17], 92%; in assay [18], 37.7%.

`O=C(CCN1CCCC1)Nc1ccc2c(NCCc3ccccc3)c3ccccc3nc2c1`: the growth in [1] is -16.1% (active); in assay [2] it was -41.9% (active); in [3] it was 3.23% (active); in assay [4], 7.44% (active); in [5], -24.6% (active); in assay [6], -6.92% (active). Moreover, the growth in assay [7] is -6.54% (active); in assay [8] it was -37.8% (active); in assay [9] it was -25.1% (active); in assay [10], 71.5%; in assay [11], 1.89% (active); in assay [12] it was -15.3% (active). Moreover, the growth was -92.1% (active) in [13]; -44.9% (active) in assay [14]; -19.4% (active) in assay [15]; -38.2% (active) in assay [16]; -56.8% (active) in assay [17]; -15.6% (active) in assay [18].

Take `C=C(C)[C@@H]1CC[C@]2(C(=O)N3CCN(C)CC3)CC[C@]3(C)[C@H](CC[C@@H]4[C@@]5(C)C/C(=C/c6cccnc6)C(=O)C(C)(C)[C@@H]5CC[C@]43C)[C@@H]12`: the growth is 19.9% in assay [1]; 21.2% in [2]; 56.2% in assay [3]; 100% in [4]; 49.2% in assay [5]; 83.8% in [6]. The growth in assay [7] is 96%; in [8], 57.5%; in [9], 76.4%; in assay [10], 64.2%; in [11], 54.2%; in assay [12] it was 83.2%. The growth in assay [13] was 69.4%; in assay [14], 48.1%; in assay [15] it was 27.2%; in [16], 25.3%; in assay [17], 77.5%; in assay [18], 54.7%.

Turning to `CNC(=O)c1cccc(Cn2nc(C)c(NC(=O)c3ccc(COc4ccc(C(F)(F)F)cc4C)cc3)c2C)c1`, the growth in [1] is 23.3%; in [2] it was 27.3%; in [3], 33.9%; in assay [4], 100%; in assay [5] it was 29.6%; in assay [6] it was 70.9%. In addition, the growth was 63.8% in [7]; 34% in assay [8]; 84.9% in [9]; 35.4% in assay [10]; 6.16% (active) in [11]; 19.7% in [12]. Moreover, the growth is 36.2% in assay [13]; 77.3% in [14]; 21.7% in assay [15]; 29.2% in assay [16]; 68.5% in [17]; 61.7% in assay [18].

Regarding `Cn1c2ccccc2c2c3c(c4c5ccccc5n(C)c4c21)C(=O)OC3`, the growth is 83.9% in [1]; 89.9% in [2]; 98.6% in assay [3]; 95.9% in [4]; 96.9% in [5]; 100% in assay [6]. The growth in [7] is 78%; in [8] it was 102%; in assay [9] it was 97.4%; in assay [10], 95.5%; in assay [11], 95.2%; in assay [12], 97.2%. Besides, the growth was 103% in assay [13]; 88% in assay [14]; 92.1% in assay [15]; 93.8% in assay [16]; 99.7% in [17]; 97.2% in assay [18].

Turning to `C=C1C(=O)O[C@H]2[C@H]1CC/C(COC(=O)NCc1c[nH]c3ccc(Cl)cc13)=C\CC[C@@]1(C)O[C@@H]21`, the growth in [1] was 7.4% (active); in [2], -35.5% (active); in [3], -59.2% (active); in assay [4], -27.7% (active); in [5], -54.7% (active); in assay [6], 90.5%. Further, the growth was -65.8% (active) in [7]; -87.2% (active) in assay [8]; 25.3% in [9]; 48.1% in assay [10]; -76.2% (active) in assay [11]; -65.6% (active) in assay [12]. For the same compound, the growth was -88.4% (active) in assay [13]; -74.3% (active) in assay [14]; 17.2% in assay [15]; -90.1% (active) in assay [16]; 70.4% in [17]; 13.8% in assay [18].

Turning to `COc1cc(NC(C)CCCNC(=O)CCC(=O)NCCCNCCCCCCCCCCNCCCNC(=O)CCC(=O)NCCCC(C)Nc2cc(OC)cc3cccnc23)c2ncccc2c1` (stereo not given), the growth in assay [1] was 92% [8 µM]; in assay [2], 52.9% [8 µM]; in assay [3], 77.7% [8 µM]; in assay [4], 79.3% [8 µM]; in assay [5] it was 4.17% [8 µM] (active); in [6], 116% [8 µM]. The growth in [7] is 57.9% [8 µM]; in assay [8], 41.4% [8 µM]; in assay [9] it was 64.5% [8 µM]; in [10] it was 101% [8 µM]; in [11] it was 28.5% [8 µM]; in assay [12] it was 95.5% [8 µM]. For the same compound, the growth is 75.8% [8 µM] in [13]; 73.4% [8 µM] in assay [14]; 24.3% [8 µM] in [15]; 69.4% [8 µM] in [16]; 79.8% [8 µM] in assay [17]; 89.2% [8 µM] in assay [18].

Turning to `COc1ccc2c(c1)oc1c(C)c3c(c(C)c12)C(=O)N(N)C3=O`, the growth was 26.2% in assay [1]; 59.5% in assay [2]; 26.9% in [3]; 40.4% in [4]; -20.8% (active) in assay [5]; 61.2% in assay [6]. Moreover, the growth in assay [7] was 26.8%; in assay [8], 24.9%; in assay [9], 19.1%; in assay [10] it was 28.6%; in [11], 44.3%; in [12], -43.5% (active). The growth was 36.8% in assay [13]; 29.4% in assay [14]; 57.3% in assay [15]; -13% (active) in assay [16]; 64.6% in [17]; 22% in assay [18].

For the compound `CCOC(=O)Oc1c(OC)cc(C(=O)c2ccc(OC)c(O)c2OC)cc1OC`, the growth in assay [1] is 28%; in assay [2] it was 21%; in assay [3] it was 28.5%; in assay [4], 76.6%; in assay [5], 75.3%; in assay [6] it was 31.6%. Moreover, the growth in assay [7] was 41.8%; in assay [8], -1.93% (active); in [9], 14.7%; in assay [10], -9.66% (active); in assay [11], 43.8%; in [12], 40.1%. The growth was -47.4% (active) in assay [13]; 20.5% in [14]; 19.5% in assay [15]; 9.57% (active) in [16]; 39.7% in assay [17]; 25.7% in assay [18].

With `Cc1ccc(NC(=O)c2cc(-c3nc4ccccc4s3)c(=O)n(NS(=O)(=O)c3ccc(Cl)cc3)c2N)cc1`, the growth is 95% in assay [1]; 94.6% in [2]; 103% in assay [3]; 110% in assay [4]; 103% in assay [5]; 108% in assay [6]. Further, the growth is 99.7% in [7]; 103% in assay [8]; 104% in [9]; 105% in assay [10]; 98.7% in assay [11]; 115% in [12]. Further, the growth is 99.4% in assay [13]; 111% in assay [14]; 93.7% in assay [15]; 95.6% in assay [16]; 118% in assay [17]; 98.8% in assay [18].
